Experimental data published in PubChem BioAssay.
Inconclusive results are not listed. Activity calls are given as the source filed them. Unless noted, no rule for the calls is given here.

Legend:
[1] = biological target: Mitogen-activated protein kinase 7 (Homo sapiens) (UniProt Q13164); experiment: Gal4-ERK5 driven luciferase induction – cell-based, HTS, primary screen (AID 1508626;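 active = luciferase signal above three times the same-plate solvent-only control wells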;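 also: luciferase driven by Gal4-ERK5 fusion binding five Gal4 sites before minimal TATA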); conditions: HeLa Gal4-ERK5 transactivation, 18 h, at 5 µM, stronger effect = higher value
Sequence of Mitogen-activated protein kinase 7 (Homo sapiens) (Q13164 whole entry, looked up, the tested form may be a part): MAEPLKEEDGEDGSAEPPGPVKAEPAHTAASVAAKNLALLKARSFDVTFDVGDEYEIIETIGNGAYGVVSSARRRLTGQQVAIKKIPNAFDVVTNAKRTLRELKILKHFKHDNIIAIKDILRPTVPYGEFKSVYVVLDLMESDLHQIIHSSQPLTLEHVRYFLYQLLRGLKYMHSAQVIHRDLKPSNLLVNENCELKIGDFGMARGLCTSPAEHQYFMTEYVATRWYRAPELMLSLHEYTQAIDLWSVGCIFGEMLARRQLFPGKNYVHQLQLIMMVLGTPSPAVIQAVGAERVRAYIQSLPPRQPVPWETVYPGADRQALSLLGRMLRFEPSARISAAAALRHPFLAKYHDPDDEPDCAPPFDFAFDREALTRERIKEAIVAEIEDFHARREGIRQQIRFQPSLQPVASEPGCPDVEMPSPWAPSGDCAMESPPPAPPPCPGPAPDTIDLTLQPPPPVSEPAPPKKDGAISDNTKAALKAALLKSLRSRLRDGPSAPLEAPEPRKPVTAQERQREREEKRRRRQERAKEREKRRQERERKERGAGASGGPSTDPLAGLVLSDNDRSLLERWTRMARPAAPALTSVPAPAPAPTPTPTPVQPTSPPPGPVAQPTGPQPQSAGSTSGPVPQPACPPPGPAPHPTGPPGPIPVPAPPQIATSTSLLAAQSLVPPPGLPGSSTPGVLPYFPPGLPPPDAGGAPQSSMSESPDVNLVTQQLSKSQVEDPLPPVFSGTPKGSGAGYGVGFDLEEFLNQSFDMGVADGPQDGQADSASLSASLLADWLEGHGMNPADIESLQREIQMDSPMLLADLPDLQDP

[2] = compounds altering viability of human ES cells (AID 493140); conditions: human embryonic stem cell survival screen; stronger effect = higher value;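 also: cells exposed to compounds for four days before counting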
[3] = compounds altering circadian rhythm period length – cell-based, LOPAC library, luminescence reporter (AID 2774); conditions: circadian reporter cells, at 7 µM, actives lie on both sides;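 also: values are relative to mean of DMSO wells on each plate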
[4] = test system: Hepatitis C virus NS3 helicase; experiment: blockers of NS3h binding to ssDNA – biochemical, fluorescence polarization, LOPAC1280 library, primary screen (AID 687035; in the data active = inhibition above about 37%); conditions: Purified HCV NS3 helicase, Cy5-dT15 ssDNA binding fluorescence polarization; stronger effect = higher value; concentration not given here
[5] = compounds altering Cy5-DNA-NS3h complex signal – biochemical, LOPAC1280, artefact control for HCV NS3 helicase inhibitor project (AID 687037); conditions: Cy5-DNA-NS3h complex fluorescence interference counterscreen
[6] = blockers of cellular phospholipid synthesis – cell-based, LOPAC library, screen 4, primary screen (AID 1347384); conditions: animal cells, phospholipid biosynthesis inhibition screen; at 10 µM
[7] = viability loss in pontine glioma line – cell-based, SU-DIPG-XIII, MIPE5.0, CellTiter-Glo, qHTS, dose response (AID 1347064; cut-off not given, nearly all actives have AC50 up to about 23 µM;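 as to AC50: cells exposed to compound for 48 hours before the viability read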); conditions: CellTiter-Glo ATP luminescence
[8] = JHH-DIPG-1 glioma cell viability, MIPE5.0 library, CellTiter-Glo luminescence, qHTS (AID 1347067; cut-off not given, nearly all actives have AC50 up to about 26 µM;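 also: cells exposed to compound for 48 hours before readout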); conditions: JHH-DIPG-1 glioma viability, CellTiter-Glo ATP luminescence
[9] = viability loss in pontine glioma line – cell-based, SU-DIPG-IV, MIPE4.0, CellTiter-Glo, qHTS, dose response (AID 1347063; cut-off not given, nearly all actives have AC50 up to about 30 µM;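 also: compound exposure lasted 48 hours before the viability readout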); conditions: CellTiter-Glo ATP luminescence
[10] = viability loss in pontine glioma line – cell-based, SU-DIPG-XXV, MIPE5.0, CellTiter-Glo, qHTS, dose response (AID 1347065; cut-off not given, nearly all actives have AC50 up to about 26 µM;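 also: cells exposed to compound for 48 hours before ATP readout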); conditions: CellTiter-Glo ATP luminescence
[11] = growth inhibition, single agent or in combination, cell-based, chromothripsis tumors, cisplatin or BGB combos (AID 1671449; in the data active = inhibition above about 80%;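 also: cells exposed for 96 hours; 0% = vehicle DMSO and 100% = killing by high DMSO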); conditions: LFS_MB_P medulloblastoma cells
[12] = growth inhibition, single agent and combos, cell-based, chromothripsis tumors, cisplatin or BGB combos (AID 1671450; in the data active = inhibition above about 80%;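 also: cells exposed to compound for four days; 0% = vehicle DMSO and 100% = cell killing by high DMSO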); conditions: HDN33 neuroblastoma cells, stronger effect = higher value
[13] = growth inhibition, single agents and combos, ICB984, cell-based, cisplatin or BGB combos, synergistic combos for chromothripsis tumors (AID 1671451); conditions: ICB984 medulloblastoma cells, drug combinations, stronger effect = higher value;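 also: cells exposed for 96 hours before readout; 0% = vehicle DMSO and 100% = killing by high DMSO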
[14] = growth inhibition, single agents and combos, HTB85, cell-based, BGB or cisplatin IC20 combos, synergistic combos for chromothripsis tumors (AID 1671453; in the data active = inhibition above about 80%;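 also: cells exposed for 96 hours before readout; 0% = vehicle DMSO and 100% = high DMSO killing control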); conditions: HTB85 osteosarcoma cells, drug combinations, stronger effect = higher value
[15] = growth inhibition, MDA-MB-436, cell-based, BGB or cisplatin combos, synergistic combos for chromothripsis tumors (AID 1671458); conditions: MDA-MB-436 breast carcinoma growth inhibition, drug combinations, stronger effect = higher value;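 also: cells exposed for 96 hours; 0% = vehicle DMSO and 100% = killing by high DMSO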
[16] = BT084 cell growth, single and combined drugs, ICGC_MB145, cisplatin and BGB IC40 combos (AID 1671461; in the data active = inhibition above about 80%;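 also: cells exposed to drugs for 96 hours; 0% = vehicle DMSO and 100% = high DMSO full killing control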); conditions: BT084 medulloblastoma cells, drug combinations, stronger effect = higher value
[17] = RCMB18 cell growth, single agent and combined, cisplatin and BGB IC40 combos (AID 1671462; in the data active = inhibition above about 80%;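 also: cells exposed to compound for four days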); conditions: RCMB18 medulloblastoma cells, stronger effect = higher value
[18] = CRL1545 cell growth, single agent and combined, cisplatin and BGB IC20 combos (AID 1671464; in the data active = inhibition above about 80%;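 also: cells exposed to compound for 96 hours before readout; 0% = vehicle DMSO and 100% = high DMSO killing control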); conditions: CRL1545 osteosarcoma cells, stronger effect = higher value
[19] = growth inhibition of DIPG cells – cell-based, MIPE4.0 library, CellTiter-Glo luminescence, qHTS (AID 1347066; cut-off not given, nearly all actives have AC50 up to about 30 µM;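 also: cells exposed to compound for 48 hours before readout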); conditions: SU-DIPG-VI viability, CellTiter-Glo ATP luminescence
[20] = measured here: with BGB IC20 combination, at 0.5 µM
[21] = measured here: with cisplatin IC20 combination, at 0.5 µM

Compound: NC(=O)CCCCC1CCSS1 (configuration not stated)
- luciferase signal [1]: 44 AU (inactive)

Compound: CC(O)(P(=O)(O)O)P(=O)(O)O
- survival [2]: 4.67 (inactive)
- luciferase signal [1]: 48 AU (inactive)

Compound: C[C@@]12C(=O)OC(=O)[C@]1(C)C1CCC2O1
- survival [2]: 0.417 (inactive)

Compound: O=C1OC2(c3ccc(O)cc3Oc3cc(O)ccc32)c2ccccc21
- luciferase signal [1]: 52 AU (inactive)

Compound: CCN(CC)CCOc1ccc2c(c1)C(=O)c1cc(OCCN(CC)CC)ccc1-2
- luciferase signal [1]: 108 AU (inactive)

Compound: CC[C@@H](CO)NCCN[C@@H](CC)CO
- luciferase signal [1]: 40 AU (inactive)

Compound: CC1=C(C/C=C(\C)CCC[C@H](C)CCC[C@H](C)CCCC(C)C)C(=O)c2ccccc2C1=O
- luciferase signal [1]: 156 AU (inactive)

Compound: COc1cc(C(=O)NCCCCCC(=O)O)cc(OC)c1OC
- luciferase signal [1]: 36 AU (inactive)

Compound: CC(O)Cn1cnc2c1c(=O)n(C)c(=O)n2C (configuration not stated)
- survival [2]: 7 (inactive)
- luciferase signal [1]: 104 AU (inactive)

Compound: O=C(Nc1ccc(C(=O)O)c(O)c1)c1ccccc1
- luciferase signal [1]: 48 AU (inactive)

Compound: OCCc1ccccc1
- luciferase signal [1]: 108 AU (inactive)

Compound: NC(=O)C1(N2CCCCC2)CCN(CCCC(=O)c2ccc(F)cc2)CC1
- luciferase signal [1]: 52 AU (inactive)

Compound: O=C(OOC(=O)c1ccccc1)c1ccccc1
- luciferase signal [1]: 104 AU (inactive)

Compound: CC(C)C(=O)c1c(C(C)C)nn2ccccc12
- period change [3]: -0.095 h (inactive)
- inhibition [4]: -1% (inactive)
- fluorescence ratio (interference) [5]: 1 (inactive)
- outcome [6]: inactive

Compound: Cc1cc(C)c(/C=C2\C(=O)Nc3ccccc32)[nH]1
- period change [3]: 0.375 h (inactive)
- inhibition [4]: 6% (inactive)
- fluorescence ratio (interference) [5]: 1 (inactive)
- outcome [7]: inactive
- outcome [8]: inactive
- outcome [6]: inactive

Compound: C[C@@H](CN1CC(=O)NC(=O)C1)N1CC(=O)NC(=O)C1
- outcome [9]: inactive
- outcome [7]: inactive
- outcome [10]: inactive
- inhibition ([11]; at 0.5 µM, stronger effect = higher value): -25.4% (inactive)
- inhibition ([11]; measured here: combination with BGB IC20, at 0.005 µM): 7.12%
- inhibition ([11]; measured here: combination with BGB IC40, at 0.005 µM): 4.81%
- inhibition ([11]; measured here: combination with BGB IC40, at 0.05 µM): -36.6%
- inhibition ([11]; measured here: combination with cisplatin, at 0.5 µM, stronger effect = higher value): -24.5%
- inhibition ([11]; measured here: combination with cisplatin, at 5 µM, stronger effect = higher value): -14.8%
- inhibition ([12]; BGB combo, at 5 µM): 79.1%
- inhibition ([12]; at 0.5 µM): -24% (inactive)
- inhibition ([12]; cisplatin combo, at 5 µM): -19.4%
- inhibition [12, 20]: -11.3%
- inhibition [12, 21]: -36.9%
- inhibition ([12]; single agent, at 5 µM): 13.8%
- inhibition ([13]; BGB IC20 combo, at 0.005 µM): -2.91%
- inhibition ([13]; BGB IC40 combo, at 0.005 µM): -23%
- inhibition ([13]; BGB IC40 combo, at 0.05 µM): 11.5%
- inhibition ([13]; at 0.5 µM): -30.5% (inactive)
- inhibition ([13]; cisplatin combo, at 0.05 µM): 8.27%
- inhibition ([13]; cisplatin combo, at 0.5 µM): -19.9%
- inhibition ([13]; cisplatin combo, at 5 µM): -27.8%
- inhibition ([13]; measured here: 5 uM single agent, at 5 µM): -8.08%
- inhibition ([14]; at 0.5 µM): -26.1% (inactive)
- inhibition ([14]; measured here: with BGB IC20, at 0.5 µM): -21.1%
- inhibition ([14]; measured here: with BGB IC20, at 5 µM): -21.1%
- inhibition ([14]; measured here: with cisplatin IC20, at 0.5 µM): -39.6%
- inhibition ([14]; measured here: with cisplatin IC20, at 5 µM): -43.4%
- inhibition ([14]; single agent, at 5 µM): -10%
- inhibition ([15]; at 0.5 µM): -7.66% (inactive)
- inhibition ([15]; measured here: BGB combination, at 0.5 µM): 2.41%
- inhibition ([15]; measured here: BGB combination, at 5 µM): -3.41%
- inhibition ([15]; measured here: cisplatin combination, at 0.5 µM): -18.8%
- inhibition ([15]; measured here: cisplatin combination, at 5 µM): -28.2%
- inhibition ([16]; at 0.5 µM): -9.97% (inactive)
- inhibition ([16]; cisplatin combination, at 0.5 µM): -43.1%
- inhibition ([16]; cisplatin combination, at 5 µM): -2.65%
- inhibition ([16]; measured here: BGB IC40 combination 0.05 uM, at 0.05 µM): 19.5%
- inhibition ([16]; single agent, at 5 µM): -11.9%
- inhibition ([17]; at 0.5 µM): -20.1% (inactive)
- inhibition ([17]; cisplatin combo, at 5 µM): -55.6%
- inhibition ([17]; measured here: BGB IC40 combination, at 0.05 µM): -8.51%
- inhibition ([17]; measured here: combination with cisplatin, at 0.5 µM): -37.1%
- inhibition ([17]; single agent, at 5 µM): -16.8%
- inhibition ([18]; at 0.5 µM): -44.1% (inactive)
- inhibition [18, 20]: -33.6%
- inhibition [18, 21]: -51.8%
- inhibition ([18]; single agent, at 0.05 µM): -57.8%
- inhibition ([18]; single agent, at 5 µM): -52.7%

Compound: CC[C@]1(O)C[C@H]2CN(CCc3c([nH]c4ccccc34)[C@@](C(=O)OC)(c3cc4c(cc3OC)N(C=O)[C@H]3[C@@](O)(C(=O)OC)[C@H](OC(C)=O)[C@]5(CC)C=CCN6CC[C@]43[C@@H]65)C2)C1
- AC50 [7]: 332 nM (active)
- AC50 [10]: 29.5 nM (active)
- AC50 [8]: 29.5 nM (active)
- luciferase signal [1]: 72 AU (inactive)

Compound: CCN1CCC[C@H]1CNC(=O)c1c(OC)ccc(Br)c1OC
- survival [2]: 12.3 (inactive)

Compound: OC(CN1CCC(Cc2ccc(F)cc2)CC1)c1ccc(Cl)cc1 (configuration not stated)
- inhibition [4]: -3% (inactive)
- fluorescence ratio (interference) [5]: 1 (inactive)
- outcome [9]: inactive
- outcome [19]: inactive
- outcome [6]: inactive

Compound: COC(=O)[C@@H]1CC2=CC(=O)CC[C@]2(C)[C@@]23O[C@@H]2C[C@@]2(C)[C@@H](CC[C@@]24CCC(=O)O4)[C@H]13
- outcome [7]: inactive
- outcome [19]: inactive
- outcome [8]: inactive

Compound: CCn1ccnc1CC1COc2ccccc2O1 (configuration not stated)
- period change [3]: 0.33 h (inactive)
- inhibition [4]: -4% (inactive)
- fluorescence ratio (interference) [5]: 1 (inactive)
- outcome [6]: inactive

Compound: CN(C)C/C=C(/c1ccc(Br)cc1)c1cccnc1
- period change [3]: -0.15 h (inactive)
- survival [2]: 24.8 (inactive)
- inhibition [4]: 1% (inactive)
- fluorescence ratio (interference) [5]: 1 (inactive)
- outcome [6]: inactive

Compound: Cn1ccc2cc3c(cc21)CCN3C(=O)Nc1cccnc1
- period change [3]: 0.355 h (inactive)
- inhibition [4]: -3% (inactive)
- fluorescence ratio (interference) [5]: 0.9 (inactive)
- outcome [9]: inactive
- outcome [7]: inactive
- outcome [10]: inactive
- outcome [19]: inactive
- outcome [8]: inactive
- outcome [6]: inactive

Compound: COCCOC(=O)C1=C(C)NC(C)=C(C(=O)OC/C=C/c2ccccc2)C1c1cccc([N+](=O)[O-])c1 (configuration not stated)
- inhibition [4]: -1% (inactive)
- fluorescence ratio (interference) [5]: 1 (inactive)
- outcome [6]: active

Compound: CCOC(=O)c1cnc2c(cnn2CC)c1NN=C(C)C
- period change [3]: 0.065 h (inactive)
- inhibition [4]: -2% (inactive)
- fluorescence ratio (interference) [5]: 1 (inactive)
- outcome [6]: inactive
